ChEMBL document CHEMBL3988442, “University of Dundee, Small-Polar-MMV Screening Library” (2021)

What follows are compounds tested against T1, Arginase-2, mitochondrial (Homo sapiens) (UniProt P78540) (assay: in vitro enzyme assay to detect the production of urea directly proportional to the activity of Arginase II). Details: 30 µM.
T1 sequence (whole entry): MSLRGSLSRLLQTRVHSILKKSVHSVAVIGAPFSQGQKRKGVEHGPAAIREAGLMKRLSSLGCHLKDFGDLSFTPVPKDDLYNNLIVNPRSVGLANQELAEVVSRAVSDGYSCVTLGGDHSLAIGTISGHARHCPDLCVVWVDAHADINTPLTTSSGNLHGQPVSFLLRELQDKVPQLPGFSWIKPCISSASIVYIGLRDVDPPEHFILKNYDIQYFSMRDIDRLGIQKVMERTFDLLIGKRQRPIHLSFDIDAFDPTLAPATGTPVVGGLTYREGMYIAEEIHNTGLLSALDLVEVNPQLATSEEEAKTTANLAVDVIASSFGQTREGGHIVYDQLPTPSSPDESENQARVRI
Assay type: functional
Design: scale not given: in the data most compounds retested in dose-response had high values

Row | Compound | Percent Effect
1 | CNC(=O)[C@H]1C[C@@H]2CN(C(=O)c3cccnc3)C[C@@H]2N1S(C)(=O)=O | 5.95%
2 | O=C(NCc1ccccn1)[C@]12COC[C@H]1CN(Cc1ccccc1F)C2 | 4.87%
3 | Cc1ccc(C(=O)N(CCC#N)Cc2ccccn2)cc1C | 3.78%
4 | CCn1ccnc1C1CCCN(C(=O)c2sc(C)nc2C)C1 (stereo not given) | 2.7%
5 | CN(Cc1cccnc1)C1CC2(CCN(Cc3cccnc3)CC2)C1 | -12.4%
6 | Cc1nc(NCC2CC2)nc2c1COCC21CCN(S(=O)(=O)C2CC2)C1 (stereo not given) | 7.03%
7 | CC(=O)NCCNC(=O)c1cc(Br)c2c(c1)OCCO2 | 4.87%
8 | O=C(c1coc(CN2CCN(c3ccccc3F)CC2)n1)N1CC=CC1 | 5.95%
9 | NC(=O)CCCNC(=O)c1cc(Br)c2c(c1)OCCO2 | 3.78%
10 | COCCC(=O)NCC1COc2cc(OC)ccc2C1 (stereo not given) | 5.95%
11 | CN1CCN(C(=O)Cn2ccc3c(Cl)cccc32)CC1 | 4.87%
12 | COc1ccc2c(c1)OCC(CNC(=O)c1cc(C(C)C)on1)C2 (stereo not given) | 2.7%
13 | Cc1noc(C)c1C(=O)N1CCCC(c2nccn2Cc2cscn2)C1 (stereo not given) | 5.95%
14 | NS(=O)(=O)CCNC(=O)c1cc(Br)c2c(c1)OCCO2 | 8.11%
15 | CNC(=O)[C@H]1C[C@@H]2CN(C(=O)c3ccncc3)C[C@@H]2N1S(C)(=O)=O | 4.87%
16 | CNC(=O)CCNC(=O)c1cc(Br)c2c(c1)OCCO2 | -10.3%
17 | CN(Cc1ccco1)[C@@H]1CN(CC2CCOCC2)C[C@@H]2CCCO[C@@H]21 | 7.03%
18 | COCc1csc(NC(=O)N2CCC(Cc3cnn(C)c3)C2)n1 (stereo not given) | 2.7%
19 | Cc1ccc([C@@H]2CN(S(=O)(=O)Cc3ccccc3)C[C@H]2N(C)C)cc1 | 1.62%
20 | CCCc1n[nH]cc1C(=O)NCC1COc2cc(OC)ccc2C1 (stereo not given) | 8.11%

Row | Compound | Percent Effect
21 | CC(C)CN1CCC(NC(=O)c2ccc(F)cc2Cl)CC1 | 5.95%
22 | COc1ccc2c(c1)OCC(CNC(=O)NC(C)(C)C)C2 (stereo not given) | 5.95%
23 | Cc1nn(C)c2c(=O)n(C(C)C)c(NCCc3ccccc3)nc12 | 8.11%
24 | OC(CN(Cc1ccccc1)Cc1cscn1)c1cccs1 (stereo not given) | 8.11%
25 | Cc1ccc([C@@H]2CN(S(=O)(=O)c3cc(C)ccc3F)C[C@H]2N(C)C)cc1 | 2.7%
26 | COc1ccccc1Oc1ncccc1CNC(=O)C(O)C(F)(F)F (stereo not given) | 3.78%
27 | Cn1cc(CN2C[C@@H]3COC[C@]3(C(=O)NCc3cccs3)C2)cn1 | 4.87%
28 | CC(=O)N1CCN(C(=O)Cn2ccc3c(Cl)cccc32)CC1 | 2.7%
29 | COc1ccccc1Oc1ncccc1CNC(=O)[C@H](C)O | 4.87%
30 | CN(Cc1ccncc1)C1CC2(CCN(Cc3ccccn3)CC2)C1 | 5.95%
31 | COc1ccc(OCC(O)CN2CCN(c3nccs3)CC2)cc1 (stereo not given) | -8.11%
32 | Cn1cc(CC2CCN(C(=O)NCCCc3ccc(O)cc3)C2)cn1 (stereo not given) | 7.03%
33 | Cc1nc(NCC2CC2)nc2c1COCC21CCN(C(=O)NC(C)C)C1 (stereo not given) | 7.03%
34 | Cc1ccc(-c2nc(CN3CC(n4nc(C)cc4C)C3)no2)cc1 | 3.78%
35 | O=c1[nH]c2c(c(=O)n1C1CCCCC1)CCC2Nc1ccccn1 (stereo not given) | 5.95%
36 | OC(CN(Cc1ccccc1)Cc1cccnc1)c1cccs1 (stereo not given) | -5.95%
37 | CCOc1cccc(C(=O)N(CCC#N)Cc2ccccn2)c1 | 13.5%
38 | CC(C)CN1CCC(NC(=O)c2ccc(Cl)cc2Cl)CC1 | -7.03%
39 | Cc1ccc([C@@H]2CN(S(=O)(=O)c3ccccc3)C[C@H]2N(C)C)cc1 | 3.78%
40 | OCCN1CCC(c2cncc(-c3cccc(Cl)c3)n2)CC1 | -3.78%
